Data taken from publication PMC7826789 (International Journal of Molecular Sciences, 2021).

Key:
Conditions in all cases: Compound Concentration (nM):1000
[1] = system: T1, RSK3(Kin.Dom.1-N-terminal)
T1 construct: gene RPS6KA2

[2] = system: T2, RSK3(Kin.Dom.2-C-terminal)
T2 construct: gene RPS6KA2

[3] = system: T3, RSK4(Kin.Dom.1-N-terminal)
T3 construct: gene RPS6KA6

[4] = system: T4, RSK4(Kin.Dom.2-C-terminal)
T4 construct: gene RPS6KA6

S6K1 = system: T5, S6K1
T5 construct: gene RPS6KB1

SBK1 = system: SBK1
SGK2 = system: SGK2
SGK3 = system: SGK3
SGK = system: T6, SGK
T6 construct: gene SGK1

SIK2 = system: SIK2
SIK = system: T7, SIK
T7 construct: gene SIK1

SLK = system: SLK
SNARK = system: T8, SNARK
T8 construct: gene NUAK2

SNRK = system: SNRK
SRC = system: SRC
SRMS = system: SRMS
SRPK1 = system: SRPK1
SRPK2 = system: SRPK2
SRPK3 = system: SRPK3
STK16 = system: STK16
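Also: KINOMEscan scanMAX binding as percent activity remaining versus control; lower means stronger binding.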

CC(C)COC(=O)c1ccc2c(c1)/C(=C/Nc1ccc(S(N)(=O)=O)cc1)C(=O)N2 [GW416981X]
Percent Control [1]: 100%
Percent Control [2]: 100%
Percent Control [3]: 43%
Percent Control [4]: 100%
Percent Control (S6K1): 65%
Percent Control (SBK1): 71%
Percent Control (SGK2): 79%
Percent Control (SGK3): 18%
Percent Control (SGK): 31%
Percent Control (SIK2): 94%
Percent Control (SIK): 100%
Percent Control (SLK): 100%
Percent Control (SNARK): 13%
Percent Control (SNRK): 100%
Percent Control (SRC): 100%
Percent Control (SRMS): 100%
Percent Control (SRPK1): 100%
Percent Control (SRPK2): 100%
Percent Control (SRPK3): 100%
Percent Control (STK16): 6.8%

CCn1c(-c2nonc2N)nc2c(C#CC(C)(C)O)nc(OCCNC)cc21.Cl [GSK949675]
Percent Control [1]: 99%
Percent Control [2]: 100%
Percent Control [3]: 100%
Percent Control [4]: 100%
Percent Control (S6K1): 100%
Percent Control (SBK1): 96%
Percent Control (SGK2): 100%
Percent Control (SGK3): 92%
Percent Control (SGK): 94%
Percent Control (SIK2): 90%
Percent Control (SIK): 89%
Percent Control (SLK): 100%
Percent Control (SNARK): 41%
Percent Control (SNRK): 100%
Percent Control (SRC): 100%
Percent Control (SRMS): 100%
Percent Control (SRPK1): 84%
Percent Control (SRPK2): 100%
Percent Control (SRPK3): 100%
Percent Control (STK16): 100%

COc1cc(N2CCN(C(C)C)CC2)ccc1Nc1nc(Nc2ccc(F)cc2C(=O)NC[C@@H](O)CO)c2cc[nH]c2n1 [GSK1392956A]
Percent Control [1]: 67%
Percent Control [2]: 72%
Percent Control [3]: 55%
Percent Control [4]: 86%
Percent Control (S6K1): 94%
Percent Control (SBK1): 64%
Percent Control (SGK2): 100%
Percent Control (SGK3): 91%
Percent Control (SGK): 99%
Percent Control (SIK2): 100%
Percent Control (SIK): 100%
Percent Control (SLK): 100%
Percent Control (SNARK): 66%
Percent Control (SNRK): 87%
Percent Control (SRC): 100%
Percent Control (SRMS): 100%
Percent Control (SRPK1): 99%
Percent Control (SRPK2): 99%
Percent Control (SRPK3): 100%
Percent Control (STK16): 85%

C/C(Nc1ccc(S(N)(=O)=O)cc1)=C1/C(=O)Nc2ccccc21 [GW335962X]
Percent Control [1]: 83%
Percent Control [2]: 82%
Percent Control [3]: 47%
Percent Control [4]: 86%
Percent Control (S6K1): 60%
Percent Control (SBK1): 100%
Percent Control (SGK2): 71%
Percent Control (SGK3): 26%
Percent Control (SGK): 21%
Percent Control (SIK2): 90%
Percent Control (SIK): 100%
Percent Control (SLK): 92%
Percent Control (SNARK): 65%
Percent Control (SNRK): 100%
Percent Control (SRC): 100%
Percent Control (SRMS): 91%
Percent Control (SRPK1): 82%
Percent Control (SRPK2): 88%
Percent Control (SRPK3): 87%
Percent Control (STK16): 41%

COc1cccc(-c2c[nH]c3c(N/N=C/c4ccncc4)ncnc23)c1 [GW814408X]
Percent Control [1]: 100%
Percent Control [2]: 100%
Percent Control [3]: 49%
Percent Control [4]: 100%
Percent Control (S6K1): 84%
Percent Control (SBK1): 83%
Percent Control (SGK2): 38%
Percent Control (SGK3): 59%
Percent Control (SGK): 22%
Percent Control (SIK2): 17%
Percent Control (SIK): 92%
Percent Control (SLK): 76%
Percent Control (SNARK): 56%
Percent Control (SNRK): 100%
Percent Control (SRC): 27%
Percent Control (SRMS): 100%
Percent Control (SRPK1): 38%
Percent Control (SRPK2): 100%
Percent Control (SRPK3): 60%
Percent Control (STK16): 65%

COC(=O)Nc1nc2ccc(Oc3ccc(NC(=O)Nc4cc(C(F)(F)F)ccc4F)cc3)cc2s1.Cl [GW693917A]
Percent Control [1]: 65%
Percent Control [2]: 91%
Percent Control [3]: 76%
Percent Control [4]: 79%
Percent Control (S6K1): 54%
Percent Control (SBK1): 100%
Percent Control (SGK2): 80%
Percent Control (SGK3): 78%
Percent Control (SGK): 87%
Percent Control (SIK2): 68%
Percent Control (SIK): 98%
Percent Control (SLK): 68%
Percent Control (SNARK): 86%
Percent Control (SNRK): 100%
Percent Control (SRC): 54%
Percent Control (SRMS): 92%
Percent Control (SRPK1): 86%
Percent Control (SRPK2): 90%
Percent Control (SRPK3): 74%
Percent Control (STK16): 76%

Cl.O=S1CCN(Cc2ccc(-c3ccc4ncnc(Nc5ccc(OCc6ccccc6)c(F)c5)c4c3)o2)CC1 [GW576924A]
Percent Control [1]: 100%
Percent Control [2]: 100%
Percent Control [3]: 97%
Percent Control [4]: 100%
Percent Control (S6K1): 97%
Percent Control (SBK1): 100%
Percent Control (SGK2): 100%
Percent Control (SGK3): 78%
Percent Control (SGK): 100%
Percent Control (SIK2): 81%
Percent Control (SIK): 100%
Percent Control (SLK): 100%
Percent Control (SNARK): 96%
Percent Control (SNRK): 100%
Percent Control (SRC): 100%
Percent Control (SRMS): 100%
Percent Control (SRPK1): 100%
Percent Control (SRPK2): 100%
Percent Control (SRPK3): 78%
Percent Control (STK16): 100%

COc1ccc2[nH]c3c4[nH]c5ccc(OC)cc5c4c4c(c3c2c1)C(=O)NC4=O [GW296115X]
Percent Control [1]: 28%
Percent Control [2]: 69%
Percent Control [3]: 5.8%
Percent Control [4]: 61%
Percent Control (S6K1): 21%
Percent Control (SBK1): 95%
Percent Control (SGK2): 46%
Percent Control (SGK3): 8.1%
Percent Control (SGK): 6.8%
Percent Control (SIK2): 9.9%
Percent Control (SIK): 67%
Percent Control (SLK): 96%
Percent Control (SNARK): 59%
Percent Control (SNRK): 56%
Percent Control (SRC): 87%
Percent Control (SRMS): 100%
Percent Control (SRPK1): 86%
Percent Control (SRPK2): 94%
Percent Control (SRPK3): 100%
Percent Control (STK16): 74%

NS(=O)(=O)c1ccc(N/N=C2\C(=O)Nc3ccc(C(=O)NCc4ccncc4)cc32)cc1 [GW300657X]
Percent Control [1]: 100%
Percent Control [2]: 80%
Percent Control [3]: 56%
Percent Control [4]: 80%
Percent Control (S6K1): 78%
Percent Control (SBK1): 37%
Percent Control (SGK2): 81%
Percent Control (SGK3): 12%
Percent Control (SGK): 36%
Percent Control (SIK2): 100%
Percent Control (SIK): 95%
Percent Control (SLK): 100%
Percent Control (SNARK): 8.9%
Percent Control (SNRK): 100%
Percent Control (SRC): 100%
Percent Control (SRMS): 93%
Percent Control (SRPK1): 89%
Percent Control (SRPK2): 6.6%
Percent Control (SRPK3): 72%
Percent Control (STK16): 23%

Cl.O=C(Nc1ccc(Oc2ccc3[nH]c(NC(=O)c4ccco4)nc3c2)cc1)Nc1cc(C(F)(F)F)ccc1F [GW683134A]
Percent Control [1]: 92%
Percent Control [2]: 100%
Percent Control [3]: 100%
Percent Control [4]: 100%
Percent Control (S6K1): 43%
Percent Control (SBK1): 100%
Percent Control (SGK2): 100%
Percent Control (SGK3): 100%
Percent Control (SGK): 100%
Percent Control (SIK2): 100%
Percent Control (SIK): 100%
Percent Control (SLK): 40%
Percent Control (SNARK): 100%
Percent Control (SNRK): 95%
Percent Control (SRC): 96%
Percent Control (SRMS): 100%
Percent Control (SRPK1): 100%
Percent Control (SRPK2): 100%
Percent Control (SRPK3): 84%
Percent Control (STK16): 92%
